# From PubChem BioAssay (Tox21)
# Inconclusive results are not listed. The source made the active and inactive calls. Calls follow the shape of the dose curve; as a rule, active = well fitted inhibition curve with a large enough effect in the signal ratio in the repeat runs (not every such curve was filed as active); inconclusive = weak or mixed curves, or effect the other way; inactive = no such curve, though single readings can be large or run the other way; the % refers to the signal ratio.
# Target: Bile acid receptor (Homo sapiens) (UniProt Q96RI1)
# Sequence (Q96RI1 whole entry, looked up): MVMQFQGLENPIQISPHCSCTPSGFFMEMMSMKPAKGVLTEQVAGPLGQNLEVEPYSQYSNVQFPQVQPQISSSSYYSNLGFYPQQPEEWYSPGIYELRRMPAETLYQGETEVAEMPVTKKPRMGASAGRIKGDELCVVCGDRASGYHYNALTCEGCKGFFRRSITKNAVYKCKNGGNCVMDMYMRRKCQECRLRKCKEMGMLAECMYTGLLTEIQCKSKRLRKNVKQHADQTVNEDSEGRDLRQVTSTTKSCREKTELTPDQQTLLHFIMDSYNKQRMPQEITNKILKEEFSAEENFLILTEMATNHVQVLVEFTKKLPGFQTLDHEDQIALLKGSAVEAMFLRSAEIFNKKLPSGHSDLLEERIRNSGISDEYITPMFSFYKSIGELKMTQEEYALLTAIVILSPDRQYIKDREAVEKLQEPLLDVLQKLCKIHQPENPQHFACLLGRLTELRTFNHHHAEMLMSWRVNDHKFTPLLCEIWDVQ
# Test: qHTS assay to identify small molecule antagonists of the farnesoid-X-receptor (FXR) signaling pathway (AID 743217)
# Conditions: HEK293T FXR-UAS-bla, beta-lactamase ratio, CDCA-stimulated, 16 h; series mostly up to 62.6 µM; activity change, negative = inhibition: at the top concentration
# Description: U.S. Tox21 Program National Center for Advancing Translational Sciences [NCATS] NIH Chemical Genomics Center [NCGC] U.S. Environmental Protection Agency [EPA] National Institutes of Environmental Health Sciences [NIEHS] National Toxicology Program [NTP] U.S. Food and Drug Administration [FDA] Tox21 Assay Overview: The farnesoid-X-receptor (FXR), a nuclear hormone receptor, is highly expressed in liver, intestine, kidney and adrenal cortex. Natural ligands of FXR are the bile acids (Cholic acid, Chenodeoxy cholic acid etc). FXR is an important regulator of diverse metabolic pathways, including the bile acid homeostasis, lipid and glucose metabolisms. FXR regulates the expression of target genes by binding either as a monomer or as a heterodimer with the retinoid X receptor (RXR). Numerous studies have reported that FXR exerts protective function during cholestasis, diabetes, liver regeneration, and cancer. To identify compounds that inhibit FXR signaling, GeneBLAzer FXR-UAS-bla HEK 293T cell line (Invitrogen, Carlsbad, CA) containing a beta-lactamase reporter gene under the control of a UAS response element was used to screen the Tox21 10K compound library.
# Tox21 Assay Protocol Summary: FXR-bla cells were dispensed at 5000 cells/5uL/well in 1536-well black wall/clear bottom plates using a Multidrop Combi (Thermo Fisher Scientific, Waltham, MA) dispenser. After the assay plates were incubated at 37C and 5% CO2 for 5 h, 23 nL of compounds dissolved in DMSO, positive controls or DMSO only was transferred to the assay plate by a Pintool station (Kalypsys, San Diego, CA), followed by addition of 1 uL Chenodeoxycholic acid (50 uM, final concentration in the wells). The assay plates were incubated at 37C for 16 h. After 1 uL of LiveBLAzerTM B/G FRET substrate was added using a Bioraptr Flying Reagent Dispenser (FRD) workstation (Beckman Coulter, Indianapolis, IN), the plates were incubated at room temperature for 2 h, and fluorescence intensity was measured by an Envision plate reader (PerkinElmer, Shelton, CT).
# % is scaled to controls: 0 for no effect and ±100 for the full control effect; potency is read from the fitted curve at half-maximal effect.
SMILES,"activity change, negative = inhibition",Potency
CCCCCCCCSCCO,4.18% (inactive),–
Cc1cc(OI)c(C(C)C)cc1-c1cc(C(C)C)c(OI)cc1C,-16.1% (inactive),–
CCCC1C(CC)=CC(CC)=CN1c1ccccc1 (stereo not given),-11% (inactive),–
Fc1ccccc1[C@@H](F)COC1CCC(Nc2ncnc3[nH]ncc23)CC1 (stereo not given in full),–,43.6 µM (active)
CCOC(=O)c1ccccc1C,-15.9% (inactive),–
CN(C)CCOC1=Cc2ccccc2Sc2ccc(Cl)cc21,-0.845% (inactive),–
CC(C)CCCC(=O)O,-5.56% (inactive),–
[O]=[Bi],6.5% [at 5.95 µM] (inactive),–
CC(C)(CCl)c1ccccc1,0.44% (inactive),–
Cc1ccccc1N1C(=O)c2cc(S(N)(=O)=O)c(Cl)cc2NC1C (stereo not given),0.095% (inactive),–
CC(=O)OCC(=O)[C@H]1CC[C@H]2[C@@H]3CCC4=CC(=O)CC[C@]4(C)[C@H]3CC[C@]12C,-7.95% (inactive),–
CCC(C(=O)OCCOCCN(CC)CC)c1ccccc1 (stereo not given),-0.132% (inactive),–
C=CCNc1nc(NCC=C)nc(N2CCN(C(c3ccc(F)cc3)c3ccc(F)cc3)CC2)n1,7.58% (inactive),–
O=C1NCCN1,-3.47% (inactive),–
CC#N,0.692% [at 81.1 µM] (inactive),–
C=CCOC(=O)/C=C\C(=O)OCC=C,-11.7% [at 81.1 µM] (inactive),–
CC(=O)Nc1ccc(N)cc1,-9.32% [at 81.1 µM] (inactive),–
CO/N=C1\CN(c2nc3c(cc2F)c(=O)c(C(=O)O)cn3C2CC2)CC1CN (stereo not given),8.29% (inactive),–
Cc1cc(S(=O)(=O)O)ccc1N=Nc1c(O)ccc2ccccc12,7.34% (inactive),–
CCCCC/C(=C\c1ccccc1)CO,-6.46% [at 81.1 µM] (inactive),–

SMILES,"activity change, negative = inhibition",Potency
c1ccc(COCc2ccccc2)cc1,2.29% [at 81.1 µM] (inactive),–
CCC(C)=O,0.883% (inactive),–
Nc1c(I)cc(I)c(C(=O)N(CCC(=O)O)c2ccccc2)c1I,-1.3% (inactive),–
CC(C)(C)C(=O)C(Oc1ccc(Cl)cc1)n1ccnc1 (stereo not given),1.35% (inactive),–
CC(=O)Oc1ccc2c(c1)CC[C@@H]1[C@@H]2CC[C@]2(C)[C@@H](O)CC[C@@H]12,–,29.8 µM (active)
Cc1oncc1C(=O)Nc1ccc(C(F)(F)F)cc1,-5.04% (inactive),–
CCCCC(CC)C(=O)OCCOCCOCCOCCOC(=O)C(CC)CCCC (stereo not given),-7.35% (inactive),–
Nc1ccc(S(=O)(=O)O)cc1,5.55% [at 81.1 µM] (inactive),–
CCCc1c(OCCCOc2ccc(OCC(=O)O)cc2)ccc(C(C)=O)c1O,-21.6% (inactive),–
CCCC(=O)O[C@]1(C(=O)COC(=O)CC)CC[C@H]2[C@@H]3CCC4=CC(=O)CC[C@]4(C)[C@H]3[C@@H](O)C[C@@]21C,-3.31% [at 29.1 µM] (inactive),–
CC(C)OCC1CO1 (stereo not given),7.25% (inactive),–
CCCOc1ccc(S(=O)(=O)N2CCN(CC)CC2)cc1-c1nc2c(CC)n(Cc3ccccn3)nc2c(=O)[nH]1,12.1% (inactive),–
O=C(Nc1ccc([N+](=O)[O-])cc1)Nc1ccc([N+](=O)[O-])cc1,0.506% (inactive),–
Nc1ccc(C(=O)OCCCOC(=O)c2ccc(N)cc2)cc1,-20% (inactive),–
CC(C)CCCCCCOC(=O)CCCCC(=O)OCCCCCCC(C)C,-1.81% (inactive),–
O=C(O)c1ccc(CO)o1,-1.81% [at 81.1 µM] (inactive),–
O=C(O)c1cccc(O)c1,-3.11% [at 81.1 µM] (inactive),–
C/C=C(\C)C(=O)OCCC(C)CCC=C(C)C (stereo not given),-1.64% (inactive),–
CC(CCO)CCc1ccccc1 (stereo not given),5.09% (inactive),–
CCCCCCCCCCOS(=O)(=O)O,10.8% (inactive),–
